Screening results: PubChem, several laboratories
Sampled rows, rich in hits. Any-hit rate of the full collection: about 2.8%.
B2AR ag: agonists of human beta-2 adrenergic receptor inducing internalization; Am2.2-beta2AR cells, FAP receptor internalization, flow cytometry; response, % (test concentration not listed); 0.43% of 340,000 active; P07550;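 active = response above a set limit, near 3 SD of response in nonfluorescent compounds, cut at about 42% in these data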
Target sequence (P07550 whole entry, looked up): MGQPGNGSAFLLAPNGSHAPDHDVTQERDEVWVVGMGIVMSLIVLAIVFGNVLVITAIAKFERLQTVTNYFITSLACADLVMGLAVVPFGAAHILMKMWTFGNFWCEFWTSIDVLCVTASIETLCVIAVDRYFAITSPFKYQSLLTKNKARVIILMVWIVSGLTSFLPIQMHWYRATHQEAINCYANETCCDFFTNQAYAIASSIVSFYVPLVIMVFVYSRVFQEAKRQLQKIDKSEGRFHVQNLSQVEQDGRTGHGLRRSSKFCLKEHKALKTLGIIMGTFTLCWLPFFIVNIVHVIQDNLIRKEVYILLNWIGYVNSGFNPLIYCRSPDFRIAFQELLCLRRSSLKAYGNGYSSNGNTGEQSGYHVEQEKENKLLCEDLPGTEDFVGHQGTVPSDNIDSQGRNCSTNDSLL
MITF TRPM1 inh: inhibitors of MITF-driven TRPM1 promoter in melanoma cells; 0.83% of 330,000 active; AID 488899; inhibition, % at 12.5 µM; SK-MEL-5 TRPM1 promoter luciferase, 24 h;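 active = mean inhibition across replicates of 60% or more, whatever share of single replicates reaches that level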
KKLEB cytotox: counter-screen for CF NF-kB inhibitors: cytotoxicity; activity change (cytotoxicity), % at 5 µM; 0.36% of 360,000 active; KKLEB CF airway cells viability, ATPlite luminescence, overnight; active compounds read low; cells stimulated with P. aeruginosa culture filtrate; AID 602141;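 active = corrected activity change at or below -50% at 5 µM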
HIF-2a inh: inhibitors of HIF-2a | 786-0 RCC cells HIF-2a reporter, luciferase luminescence, overnight | inhibition, % at 18.8 µM | AID 624352 | 0.72% of 360,000 active;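 active = inhibition of the luminescence signal of 40% or more relative to plate controls, in a single-dose primary screen at 18.75 µM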
CF NFkB block: inhibitors of cystic fibrosis induced NF-kB; 0.86% of 360,000 active; AID 588850; KKLEB NF-kB-GFP reporter, PAF-induced, GFP fluorescence overnight; inhibition, % at 5 µM;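 active = at least 50% inhibition at 5 µM, scaled per plate between neutral and stimulator controls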;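 also: PAF is a Pseudomonas aeruginosa culture filtrate used as stimulus; plate controls were PAF-stimulated DMSO wells for no effect and unstimulated DMSO wells for full effect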
Peg3 promoter: reduces Peg3 promoter-driven luciferase expression in HeLa; HeLa PEG-Prom luciferase reporter, luminescence, overnight; inhibition, % at 20 µM; 1.7% of 360,000 active;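 active = inhibition of at least 50% at 20 µM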
* hit, by the source's call; · = not tested or not shown.

SMILES | B2AR ag | MITF TRPM1 inh | KKLEB cytotox | HIF-2a inh | CF NFkB block | Peg3 promoter
O=C(NCc1ccco1)C1C(=O)Nc2ccccc2C(=O)N1C1CCCCC1 (stereo unspecified) | · | · | · | -8 | · | ·
CCC(=C(c1ccc(O)cc1)c1ccc(OCCN(C)C)cc1)c1ccccc1 | · | · | -5 | 5 | 14 | -12
Cc1nnc(N2C(=O)c3cccc4c([N+](=O)[O-])ccc(c34)C2=O)s1 | 25 | 9 | 8 | -1 | -12 | 24
COc1ccc(NC(=O)c2ccc(C)cc2)cc1 | 1 | -46 | -4 | -100 | -8 | -102
CCNC(=O)C1(C)CCCN(C(=O)c2csc3ccccc23)C1 (stereo unspecified) | · | · | 2 | 3 | 1 | 12
O=C1C(Cl)=C(NCCN2CCCCC2)C(=O)c2ccccc21 | 18 | 99* | -27 | 87* | 75* | 99*
CC1CCCC(NC(=O)CSc2ncccn2)C1C (stereo unspecified) | 1 | 4 | 11 | 1 | -22 | 2
CCN1C/C(=C/c2cccc([N+](=O)[O-])c2)C(=O)/C(=C/c2cccc([N+](=O)[O-])c2)C1 | 87* | 92* | -40 | 97* | 102* | 104*
COC(=O)C[C@@H]1C=C[C@H](NC(=O)Nc2ccc(OC)cc2)[C@@H](CO)O1 | · | · | · | 6 | · | ·
COc1cc(C)c(C(=O)CC(=O)c2c(C)cc(OC)cc2C)c(C)c1 | -2 | · | -6 | 23 | 9 | 50*
CC1(C)CC(N=Cc2c(O)n(Cc3ccc4c(c3)OCO4)c(=O)c3ccccc23)CC(C)(C)N1 | 7 | 11 | -9 | 5 | 5 | 82*
CC(C)(C)OC(=O)N1Cc2cc3ccccc3nc2C1 | · | · | -1 | -245 | -16 | -318
COc1ccc(S(=O)(=O)N(C)C[C@@H]2Oc3cc(Br)ccc3S(=O)(=O)N([C@H](C)CO)C[C@@H]2C)cc1 | · | · | 9 | -7 | -20 | 54*
C/C=C(\C)C(=O)OC1[C@H](OC(C)=O)C2(CO)C(CC1(C)C)C1=CCC3C4(C)CCC(O[C@@H]5O[C@H](C(=O)O)[C@@H](O[C@@H]6O[C@H](CO)[C@@H](O)[C@H](O)[C@H]6O)[C@H](O)[C@H]5O[C@H]5O[C@H](CO)[C@@H](O)[C@H](O)[C@H]5O)[C@](C)(CO)C4CCC3(C)[C@]1(C)C[C@H]2O (stereo partly specified) | 61* | 98* | -89* | 93* | 91* | 105*
CCCCCCN1C[C@H](n2cc(COC(=O)c3ccccc3)nn2)[C@@H](O)C[C@@H]1c1ccc(C)cc1 | · | · | -10 | 10 | 45 | 28
COc1cccc(NC(=O)C2CCCN2C(=O)Nc2cccc(F)c2)c1 (stereo unspecified) | 1 | 11 | -5 | 12 | 20 | 67*
Cc1nc(Nc2nc(CSc3ccc(Cl)cc3)cc(=O)[nH]2)nc2ccccc12 | -12 | 7 | 2 | 6 | -1 | 13
Cc1ccc(NC2=C(N3CCOCC3)C(=O)c3ccccc3C2=O)cc1 | -2 | 6 | -8 | -170 | -10 | -233
CCCCCCCCCCCC1N=C(N)NC(CCCO)=C1C(=O)OC (stereo unspecified) | -1 | -8 | -4 | 38 | 7 | 96*
COc1ccc(/C=C/C(=O)C(C)(C)C)cc1OC | 1 | 1 | 3 | -12 | -2 | 83*
COc1ccccc1C#Cc1cnc2c(c1)C(=O)N([C@H](C)CO)C[C@H](C)[C@@H](CN(C)S(=O)(=O)c1cn(C)cn1)O2 | · | · | -10 | -9 | -8 | 7
C[C@@H]1Cn2cnc(C(=O)NCc3ccc(CNC(=O)OC(C)(C)C)cc3)c2C(=O)N1 | · | · | 4 | 5 | 5 | 20
O=[N+]([O-])c1cc(-c2nc(-c3ccncc3)no2)ccc1Cl | 1 | 30 | 14 | -23 | -28 | 105*
CC1(C)CC(=O)C(c2ccccc2)(c2ccccc2)C(=O)C1 | -2 | -3 | 22 | 16 | -7 | -7
COc1ccc(NC(=O)C(c2ccncc2)n2c(=O)c(-c3ccccc3)nc3ccccc32)cc1 (stereo unspecified) | · | · | · | -199 | · | ·
SMILES | B2AR ag | MITF TRPM1 inh | KKLEB cytotox | HIF-2a inh | CF NFkB block | Peg3 promoter
Cc1ccc(-c2nn3c(C)nnc3s2)cc1NC(=O)C(C)C | -2 | 12 | 3 | 1 | -26 | -9
CCCCCCNC(=O)c1cn(CC)c2cc(N3CCN(C)CC3)c(F)cc2c1=O | 17 | 16 | -12 | 22 | 4 | 54*
CCCCCCc1cc2cc(S(=O)(=O)c3ccc(F)c(Cl)c3)c(=O)oc2cc1O | 17 | 21 | -72* | 21 | 60* | 49
NNC(=O)c1ccncc1 | 0 | -1 | -85* | -2 | -14 | -12
OC(CN1CCCCC1)Cn1c2ccc(Cl)cc2c2cc(Cl)ccc21 (stereo unspecified) | 30 | -12 | -14 | 7 | 28 | 104*
CCCCCC(=O)N1C[C@H](O)[C@@H](n2cc(COC(=O)c3ccccc3)nn2)C[C@@H]1c1ccc(OC)cc1 | · | · | 9 | 0 | 5 | 10
C[C@@H]1C[C@@H]2OC(=O)[C@]3(C)[C@H]2[C@@H](OC3(C)O)[C@]2(C)C(=O)C=C[C@H]12 (stereo partly specified) | 8 | 0 | -12 | -15 | 3 | 3
Nc1ccccc1O | 15 | 45 | -3 | -42 | 53* | -47
CC(=O)Oc1ccc(/C=C2/SC(=S)N(Cc3ccccc3)C2=O)cc1 | -93 | -1 | 0 | 9 | 8 | -3
O=[N+]([O-])c1ccc(Sc2cccc[n+]2[O-])c2nonc12 | 8 | 100* | -97* | 91* | 84* | 111*
CC1(C(=O)Nc2ccc3c(c2)OCCO3)CSCC(=O)N1CCCn1ccnc1 (stereo unspecified) | · | · | · | 4 | · | ·
Cc1ccccc1-c1cc2nc(NCc3ccccc3)n(C)c(=O)c2s1 | · | · | -3 | -98 | -5 | 14
O=C(CCN1C(=O)/C(=C/c2ccccc2Cl)SC1=S)N1CCCC1 | 5 | 41 | -4 | -11 | 53* | 73*
CC1=C(C(=O)N2CCCCCC2)CC(CC(=O)NCCCN(C)C)C(=O)N1CCCN1CCCC1=O (stereo unspecified) | · | · | · | -2 | · | ·
O=C(COC(=O)c1cccc(OC(F)F)c1)NC1CCCC1 | -2 | 17 | 10 | 12 | -9 | -7
Cc1ccc(C(=O)Nc2cccc(C(=O)NCc3ccccc3)c2)o1 | -4 | 5 | 6 | -8 | -2 | -1
COc1cc(/C=C(/C#N)C(=O)NCCc2c[nH]c3ccccc23)ccc1OCc1ccccc1F | 3 | 33 | -28 | 1 | 22 | 89*
